The values that follow come from PubChem BioAssay (EPA / NIEHS).

The AC50 is the concentration at which the activity in the assay is half-maximal.

A short description of assay [1]: ATG_TCF_b_cat_CIS: Attagene CIS-FACTORIAL HepG2 Assay for human T-Cell-Factor with beta-catenin (TCF/b-cat) (AID 2282965). The conditions noted are these: HepG2 TCF/beta-catenin cis-reporter transcription, actives raise or lower the signal. Summed up: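 Endogenous transcription factor activity is captured through cis-promoter reporter constructs transiently introduced into human HepG2 liver cells. Induced reporter mRNA is measured after 24 h and fitted bidirectionally relative to DMSO.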

A short description of assay [2]: ATG_TAL_CIS: Attagene CIS-FACTORIAL HepG2 Assay for human TAL Basal Promoter (AID 2282966).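 Also: background control endpoint measuring basal TAL promoter reporter mRNA not a specific factor.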 The conditions noted are these: HepG2 Attagene cis-factorial TAL promoter reporter; actives raise or lower the signal. Summed up: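 HepG2 cells transiently transfected with multiplexed cis-promoter reporter units, dosed 24 h. Reporter mRNA quantified by RT-PCR, 6-FAM labelling, HpaI digestion and capillary electrophoresis; TAL basal promoter serves as background control, fitted bidirectionally versus DMSO.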

A short description of assay [3]: ATG_TGFb_CIS: Attagene CIS-FACTORIAL HepG2 Assay for human Transforming Growth Factor (TGF) (AID 2282967). The conditions noted are these: HepG2 Attagene CIS TGFb reporter, mRNA transcription; actives raise or lower the signal. The gist of the method: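 Liver HepG2 line, cis-factorial reporter panel, 24 h dosing. Quantitation: RT-PCR products labeled with 6-FAM, cut with HpaI, resolved by capillary electrophoresis; DMSO-referenced bidirectional analysis.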

Assay [4] in a line: ATG_VDRE_CIS: Attagene CIS-FACTORIAL HepG2 Assay for human Vitamin D Receptor Element (VDRE) (AID 2282968). The conditions noted are these: HepG2 VDRE cis-reporter transcription, actives raise or lower the signal. Summed up:
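In transiently transfected HepG2 liver cells, gain or loss of reporter mRNA after 24 h exposure is scored relative to DMSO, using fluorescence detection by capillary electrophoresis of RT-PCR products.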

Assay [5] concerns the target Nuclear receptor subfamily 1 group I member 3 (Homo sapiens) (UniProt Q14994). Put plainly: ATG_CAR_TRANS: Attagene TRANS-FACTORIAL HepG2 Assay for human Constitutive Androstane Receptor (CAR) (AID 2282969; active = hit-call score of the fitted dose curve at least 0.9, where 1 is the maximum;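 also: activators raise reporter mRNA above DMSO so AC50 marks induction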). As to conditions: HepG2 Attagene TRANS-FACTORIAL CAR reporter. The gist of the method:
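Readout is reporter mRNA induction, quantified by fluorescent primer extension and capillary electrophoresis after RT-PCR. Cells were HepG2 transiently carrying chimeric NR-Gal4 constructs with GAL4-UAS reporters, treated for 24 h; activity scored upward from DMSO.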

In assay [6] the target is Estrogen receptor (Homo sapiens) (UniProt P03372). As to the kind of experiment: ATG_ERa_TRANS: Attagene TRANS-FACTORIAL HepG2 Assay for human Estrogen Receptor alpha (ERa) (AID 2282970; active = hit-call score of the fitted dose curve at least 0.9, where 1 is the maximum). The conditions noted are these: HepG2 Attagene TRANS ERa GAL4 reporter, mRNA. Summed up:
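HepG2 cells transiently transfected with multiplexed GAL4-UAS reporter units read out chimeric NR-Gal4 activity. After 24 h compound exposure, reporter mRNA was quantified by RT-PCR, 6-FAM labeling, HpaI digestion and capillary electrophoresis, relative to DMSO.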

Assay [7] concerns the target X-box-binding protein 1 (Homo sapiens) (UniProt P17861). Put plainly: ATG_Xbp1_CIS: Attagene CIS-FACTORIAL HepG2 Assay for human X-box Binding Protein 1 (XBP1) (AID 2282972). As to conditions: HepG2 XBP1 cis-element reporter, Attagene multiplex; actives raise or lower the signal. Summed up:
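Fluorescence-labelled cDNA fragments from reporter transcripts, separated by capillary electrophoresis, give the signal. Source: HepG2 cells transfected with promoter-driven reporter units, harvested 24 h post-dose. DMSO served as reference for bidirectional curve fitting.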

A short description of assay [8]: ATG_M_19_TRANS: Attagene TRANS-FACTORIAL HepG2 Assay for M19 Transcription Factor (Internal Marker) (AID 2282974; active = hit-call score of the fitted dose curve at least 0.9, where 1 is the maximum). The conditions noted are these: HepG2 Attagene TRANS-FACTORIAL M19 internal marker reporter. The gist of the method: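 HepG2 transiently transfected with GAL4-UAS multiplex reporter constructs, exposed 24 h; reporter RNA quantified by RT-PCR, 6-FAM labeling, HpaI digestion and capillary electrophoresis; internal background marker fitted upward versus DMSO.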

In assay [9] the target is Estrogen-related receptor gamma (Homo sapiens) (UniProt P62508). Put plainly: ATG_ERRg_TRANS: Attagene TRANS-FACTORIAL HepG2 Assay for human Estrogen-Related Receptor gamma (ERRg) (AID 2282977; active = hit-call score of the fitted dose curve at least 0.9, where 1 is the maximum;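 also: hits increase reporter signal over DMSO so potencies reflect activators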). As to conditions: HepG2 Attagene TRANS reporter, ERRg transactivation. The gist of the method: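 HepG2 cells transiently transfected with multiplexed GAL4-UAS reporter units and chimeric NR-Gal4 constructs were exposed to test chemicals for 24 h. Reporter mRNA was measured by RT-PCR, 6-FAM primer extension, HpaI digestion and capillary electrophoresis; gain-of-signal versus DMSO.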
Estrogen-related receptor gamma (Homo sapiens), sequence (P62508 whole entry, looked up, the tested form may be a part): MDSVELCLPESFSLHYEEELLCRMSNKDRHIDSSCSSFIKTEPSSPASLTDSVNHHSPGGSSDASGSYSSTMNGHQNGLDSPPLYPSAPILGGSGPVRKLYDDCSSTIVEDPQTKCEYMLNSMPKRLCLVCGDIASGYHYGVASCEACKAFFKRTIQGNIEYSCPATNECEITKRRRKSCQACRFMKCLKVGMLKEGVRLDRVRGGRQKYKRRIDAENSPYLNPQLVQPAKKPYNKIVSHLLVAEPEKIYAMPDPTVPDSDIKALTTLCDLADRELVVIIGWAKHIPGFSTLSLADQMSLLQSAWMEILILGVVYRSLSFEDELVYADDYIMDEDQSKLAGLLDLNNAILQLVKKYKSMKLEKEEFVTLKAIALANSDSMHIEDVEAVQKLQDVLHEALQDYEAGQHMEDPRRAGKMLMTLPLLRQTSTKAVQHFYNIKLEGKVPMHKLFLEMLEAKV

A short description of assay [10]: ATG_GAL4_TRANS: Attagene TRANS-FACTORIAL HepG2 Assay for GAL4 (Internal Marker) (AID 2282976; active = hit-call score of the fitted dose curve at least 0.9, where 1 is the maximum). As to conditions: HepG2 Attagene TRANS GAL4 internal marker reporter. Summed up:
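Background-control readout: GAL4-UAS reporter transcript in transiently transfected HepG2 cells after 24 h compound exposure. Measured by RT-PCR, 6-FAM primer extension, HpaI digest and capillary electrophoresis; gain-of-signal fit versus DMSO.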

Records with an inconclusive call do not appear. Activity calls are given as the source filed them. The calls were made as follows, unless noted: active = hit-call score of the fitted dose curve at least 0.9, where 1 is the maximum; inactive = score below 0.9.

Estrogen receptor (Homo sapiens), sequence (P03372 whole entry, looked up, the tested form may be a part): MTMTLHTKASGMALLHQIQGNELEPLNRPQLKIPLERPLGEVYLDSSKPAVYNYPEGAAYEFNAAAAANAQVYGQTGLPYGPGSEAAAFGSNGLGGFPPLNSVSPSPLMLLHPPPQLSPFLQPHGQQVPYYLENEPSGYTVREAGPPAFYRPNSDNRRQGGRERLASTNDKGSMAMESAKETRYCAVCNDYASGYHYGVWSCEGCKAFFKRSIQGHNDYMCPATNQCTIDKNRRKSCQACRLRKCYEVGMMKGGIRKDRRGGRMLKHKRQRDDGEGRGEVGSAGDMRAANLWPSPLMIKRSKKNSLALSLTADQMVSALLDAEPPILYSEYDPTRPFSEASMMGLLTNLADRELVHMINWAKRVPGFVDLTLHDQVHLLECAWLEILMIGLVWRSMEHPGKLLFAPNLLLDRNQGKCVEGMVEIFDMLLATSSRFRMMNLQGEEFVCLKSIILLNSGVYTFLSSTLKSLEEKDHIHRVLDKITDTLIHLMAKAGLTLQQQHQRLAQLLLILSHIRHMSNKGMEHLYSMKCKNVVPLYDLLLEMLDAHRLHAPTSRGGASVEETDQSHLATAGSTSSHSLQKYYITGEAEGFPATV
Nuclear receptor subfamily 1 group I member 3 (Homo sapiens), sequence (Q14994 whole entry, looked up, the tested form may be a part): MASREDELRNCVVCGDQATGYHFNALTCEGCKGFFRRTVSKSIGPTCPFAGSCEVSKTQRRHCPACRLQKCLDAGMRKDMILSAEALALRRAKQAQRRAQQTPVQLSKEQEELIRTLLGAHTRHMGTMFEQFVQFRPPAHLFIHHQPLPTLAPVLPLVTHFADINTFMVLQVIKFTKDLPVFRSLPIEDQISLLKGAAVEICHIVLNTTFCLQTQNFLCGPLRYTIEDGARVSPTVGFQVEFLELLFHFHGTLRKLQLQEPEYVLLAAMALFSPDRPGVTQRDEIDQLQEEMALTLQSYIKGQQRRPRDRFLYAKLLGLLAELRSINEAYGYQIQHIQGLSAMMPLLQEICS
X-box-binding protein 1 (Homo sapiens), sequence (P17861 whole entry, looked up, the tested form may be a part): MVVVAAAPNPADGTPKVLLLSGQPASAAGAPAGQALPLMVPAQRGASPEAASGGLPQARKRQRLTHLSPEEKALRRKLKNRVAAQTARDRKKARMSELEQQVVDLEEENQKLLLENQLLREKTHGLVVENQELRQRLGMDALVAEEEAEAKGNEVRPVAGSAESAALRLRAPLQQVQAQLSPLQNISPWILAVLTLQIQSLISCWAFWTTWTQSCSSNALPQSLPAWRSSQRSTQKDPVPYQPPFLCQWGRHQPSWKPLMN

Consider `CCCCCCC(=O)OCC`, for which the molecule was called inactive in assay [1], in assay [2], in [3], in assay [4], in assay [5] and in assay [7]. The result in [8] and in assay [9] was inactive. Besides, the AC50 in assay [6] was 17.6 µM (active).
Turning to `CC(CO)OC(C)CO` (configuration not stated) (tested in a mixture with another compound), the molecule was classed as inactive in assay [1], in assay [2], in [3], in assay [4], in [6] and in assay [7].
For the molecule `C[C@]12C=CC(=O)C=C1CC[C@@H]1[C@@H]2C(=O)C[C@@]2(C)[C@H]1CC[C@]2(O)C(=O)CO`, the call in assay [1], in [2], in [3], in assay [4] and in assay [7] was inactive. In addition, in [6], the concentration at half-maximal activity (AC50) is 58.3 µM (active).
For `COc1ccc(C)cc1N`, the outcome in assay [1], in [2], in [3], in assay [4], in [5] and in assay [6] was inactive. The result in assay [7] and in [10] was inactive.
As to `CCCCCCOCCO`, the call in assay [1], in assay [2], in assay [3], in assay [4], in [6] and in assay [7] was inactive. Besides, the result in [10] was inactive.
As to `COc1cc(C=O)ccc1O`, the call in [1], in [2], in assay [3], in assay [4], in assay [5] and in assay [6] was inactive. The result in assay [7] and in assay [10] was inactive.
For `O=c1c(O)c(-c2ccc(O)c(O)c2)oc2cc(O)cc(O)c12`, the molecule was called inactive in assay [1], in [2], in [3], in assay [4], in [5] and in [7].
As to `CC(=O)OCCOCCOCCOC(C)=O`, the result in assay [1], in [2], in assay [3], in assay [4], in [6] and in assay [7] was inactive. The call in [10] was inactive.
Turning to `Cc1nc(-c2ccc3c(c2)CCN(CCC2CCC(NC(=O)/C=C/c4ccc(F)cc4)CC2)CC3)no1` (configuration not stated), the call in assay [1], in assay [2], in assay [3], in [4] and in assay [7] was inactive.
On to `c1cc(-c2ccncc2)ccn1`, for which the call in assay [1], in [2], in [3], in [4], in [6] and in assay [7] was inactive. In assay [10], the call was inactive.
With `C[Si]1(C)O[Si](C)(C)O[Si](C)(C)O[Si](C)(C)O1`, the molecule was classed as inactive in [1], in assay [2], in assay [3], in [4], in assay [5] and in assay [7]. Further, the half-maximal activity concentration (AC50) in [6] is 38.8 µM (active).
Take `CCCCCCCC=O`: the outcome in [1], in [2], in [3], in assay [4] and in assay [7] was inactive.
Turning to `CCOc1ccc2c(c1)C(C)=CC(C)(C)N2`, the half-maximal activity concentration (AC50) was 58.1 µM (active) in assay [1], 151 µM (active) in assay [3], 38.2 µM (active) in assay [4] and 155 µM (active) in [7]. Moreover, the molecule was classed as inactive in assay [2], in assay [5] and in assay [9].
As for `Cc1cccc(Nc2cc(Cl)nc(SCC(=O)O)n2)c1C`, the outcome in assay [1], in [2], in assay [3], in assay [4], in [6] and in assay [7] was inactive. The call in [10] was inactive.
Take `Cc1c(C(=O)O)c(O)cc2c1C(=O)c1c(O)c([C@@H]3O[C@H](CO)[C@@H](O)[C@H](O)[C@H]3O)c(O)c(O)c1C2=O`: the molecule was called inactive in assay [1], in [2], in assay [3], in assay [4], in assay [6] and in [7].
On to `Cc1cccc([N+](=O)[O-])c1C`, for which the call in assay [1], in assay [2], in [3], in [4], in assay [5] and in [7] was inactive. In assay [10], the molecule was classed as inactive.
Turning to `CCCCc1ccc2c(n1)[C@@H](c1ccc(OC)cc1C[C@H](C)C(=O)O)[C@H](C(=O)O)[C@H]2c1ccc2c(c1)OCO2`, the molecule was called inactive in assay [1], in assay [2], in assay [3], in assay [4], in assay [5] and in assay [7]. Moreover, the call in [10] was inactive.
Consider `CC1(C)CC(N=C=O)CC(C)(CN=C=O)C1` (configuration not stated), for which the molecule was classed as inactive in assay [1], in assay [2], in assay [3], in assay [4] and in assay [7].
`Cc1ccc(C)c(C)c1`: the outcome in assay [1], in assay [2], in assay [3], in [4], in [5] and in assay [6] was inactive. The outcome in [7] was inactive.
